Test results from PubChem BioAssay (NCI).
The panel holds about 79,000 compounds, 15% with a hit somewhere; the sample as a whole holds those more often. No stated cut-off is given here; in the data, active means growth inhibition above about 70%; inactive means the rest.

What was measured:
[1] = NCI Yeast Anticancer Drug Screen. Data for the rad50 strain (AID 155);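 further: 0% = growth of vehicle-only cultures of the same strain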; settings: S. cerevisiae rad50 strain growth inhibition; at 50.0 µM; active compounds read high
Summary of the method: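 DNA repair mutant yeast, compound exposure, growth read-out; inhibition is taken relative to vehicle.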

[2] = NCI Yeast Anticancer Drug Screen. Data for the mec2-1 strain (AID 157); settings: S. cerevisiae mec2-1 strain, at 50.0 µM, active compounds read high
Summary of the method: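 Test agents were screened against the mec2-1 yeast strain, with defined DNA repair or cell cycle alteration. Growth was scored as inhibition against vehicle-only controls.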

[3] = NCI Yeast Anticancer Drug Screen. Data for the sgs1 mgt1 strain (AID 161);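 further: 0% = growth of cultures given vehicle only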; settings: S. cerevisiae sgs1 mgt1 strain, at 50.0 µM, active compounds read high
Summary of the method: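 Genetically altered yeast, compound exposure, growth inhibition relative to vehicle.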

[4] = NCI Yeast Anticancer Drug Screen. Data for the cln2 rad14 strain (AID 165);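 further: 0% = growth equal to vehicle treated cultures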; settings: S. cerevisiae cln2 rad14 strain, at 50.0 µM, active compounds read high
Summary of the method: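 Growth of compound-exposed yeast (cln2 rad14 genotype) measured and expressed as inhibition relative to vehicle.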

[5] = NCI Yeast Anticancer Drug Screen. Data for the bub3 strain (AID 167); settings: S. cerevisiae bub3 mutant strain, at 50.0 µM, active compounds read high
Summary of the method: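 In this screen, a yeast mutant lacking normal mitotic checkpoint function is challenged with compound. Relative growth versus vehicle gives the inhibition value.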

[6] = NCI Yeast Anticancer Drug Screen. Data for the mlh1 rad18 strain (AID 175); settings: S. cerevisiae mlh1 rad18 strain growth inhibition; at 50.0 µM; active compounds read high
Summary of the method: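 In this whole-cell yeast screen, a strain with altered DNA damage repair is challenged with compound, and its growth is measured against matched vehicle-treated controls.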

Measured: growth inhibition

CC(=O)C1CCCCC1
inactive: [1] 26.7% | [2] 11.2% | [3] 4.5% | [4] 11.7% | [5] 1.2% | [6] 16.8%

CN(C)CCC(=O)c1ccc(O)cc1
inactive: [1] 4.6% | [2] 8.65% | [3] 3.25% | [4] -22.2% | [5] -14.8% | [6] -9.45%

O=C(NCc1ccco1)Nc1c(Cl)cc(Cl)cc1Cl
inactive: [1] -3.1% | [2] -26.1% | [3] -2.85% | [4] 2.65% | [5] -13.4% | [6] -3.6%

C[N+](C)=c1ccc2nc3c(cc(Nc4ccccc4)c4ccccc43)oc-2c1
inactive: [1] 20.1% | [2] 49.6% | [3] 30.1% | [4] 29.6% | [5] 38% | [6] 39.2%

COc1cc2cc(OC(C)=O)c3cc4c(cc3c2c(OC)c1OC)OCO4
inactive: [1] -18.4% | [2] -10.8% | [3] -16.3% | [4] -5.2% | [5] -21.9% | [6] -25.1%

Nc1nc(N)c(N=Nc2ccc(C(=O)O)cc2)c(N)n1
inactive: [1] -3.65% | [2] 7.35% | [3] 3% | [4] 19.6% | [5] 19% | [6] 22.4%

O=c1[nH]n(-c2ccccc2)c(=O)cc1Cl
inactive: [1] -0.9% | [2] 2.25% | [3] -4% | [4] -0.3% | [5] 3.55% | [6] 2%

O=C(O)C(c1ccccc1)C(O)c1ccccc1 (stereo not drawn)
inactive: [1] 5.35% | [2] -21.4% | [3] -22.7% | [4] -26.1% | [5] -30.4% | [6] -7.45%

CCOc1ccc(Br)cc1/C=N\N=C\c1cc(Br)ccc1OCC
inactive: [1] -9.15% | [2] -29.2% | [3] -1.65% | [4] 13.3% | [5] 4.25% | [6] -10.3%

N#CC1(Nc2ccc3c4c(cccc24)CC3)CCCCC1
inactive: [1] 0.8% | [2] 7.2% | [3] 15.1% | [4] 16% | [5] 26.2% | [6] 12.5%

NCCC(=O)c1ccc(Cl)cc1
inactive: [1] 45.4% | [2] -10.4% | [3] 6.8% | [4] 4.45% | [5] -9.6% | [6] 19.8%

COC(=O)c1ccc(NC(=O)CCl)cc1
inactive: [1] 44.8% | [2] 37% | [3] 50% | [4] 49% | [5] 32.7% | [6] 45.5%

CCCCOC(OCCCC)c1ccccc1
inactive: [1] -26.5% | [2] -9.5% | [3] 20.7% | [4] -18.6% | [5] -1.8% | [6] 12.2%

Nc1nc(N)c2cc(S(=O)(=O)c3cccc(C(F)(F)F)c3)ccc2n1
inactive: [1] 34% | [2] 24.9% | [3] 7.4% | [4] 11.2% | [5] -15.4% | [6] -59.4%

O=C(O)[C@@H]1[C@H]2C[C@H]3c4[nH]c5ccccc5c4CCN3C[C@@H]2CC[C@@H]1O
inactive: [1] -10.3% | [2] -27% | [3] 9.45% | [4] 6.5% | [5] -20.6% | [6] -19.9%

Nc1ccc(N=Nc2ccc(O)cc2)c(N)n1
inactive: [1] -15.7% | [2] -20.1% | [3] -16.7% | [4] 2.85% | [5] 22.7% | [6] -4.7%

CN(C)c1ccc(CNC(C(=O)c2ccccc2)c2ccccc2)cc1 (stereo not drawn)
inactive: [1] -31% | [2] -5.35% | [3] -15.6% | [4] -17.4% | [5] 8.3% | [6] -20.9%

CCOC(=O)/C(C#N)=C/c1cccc(C)c1
inactive: [1] -19.4% | [2] 22.8% | [3] -25.2% | [4] 13.3% | [5] 23.2% | [6] -6.55%

CCN=c1cc2sc3cc(NCC)c(C)cc3nc-2cc1C
inactive: [1] -22.1% | [2] -35.8% | [3] -16.4% | [4] -14.4% | [5] -15.4% | [6] -22.6%

Cc1cc(=O)[nH]c(NN=C2CCCC2)n1
inactive: [1] -27.9% | [2] -52.5% | [3] -35.4% | [4] -2.6% | [5] -33.5% | [6] -27.1%

COC(=O)Nc1nc2ccc(C(=O)c3cccs3)cc2[nH]1
inactive: [1] -1.25% | [2] 33.4% | [3] 17.5% | [4] -35% | [5] 24.4% | [6] 19%

CCCC1(c2ccccc2)NC(=O)NC1=O (stereo not drawn)
inactive: [1] 5.75% | [2] 0.3% | [3] -6.1% | [4] -81.1% | [5] 7.95% | [6] -13.7%

CSC(=N\N=C\c1ccc(N(C)C)cc1)/N=C/N(C)C
inactive: [1] -4.3% | [2] -8.15% | [3] 6.05% | [4] 7.65% | [5] 18.6% | [6] 25.1%

Cc1cccc([N+](=O)[O-])c1Cl
inactive: [1] -39.2% | [2] -72.5% | [3] -36.5% | [4] 10.6% | [5] -30.8% | [6] -17.6%

O=[N+]([O-])c1ccc(CO)cc1
inactive: [1] 0.15% | [2] 0.35% | [3] 8.85% | [4] 6.75% | [5] 22.1% | [6] 4.1%

CC(C)(C)n1nc(C2CC2)c(Br)c1NC(=O)c1ccccc1F
inactive: [1] -6.6% | [2] -12.2% | [3] 8.7% | [4] 3.25% | [5] 5.55% | [6] 10.9%

CCC(O)CC(CC)CO (stereo not drawn)
inactive: [1] -4.1% | [2] -2.7% | [3] 4.4% | [4] -32.7% | [5] -12.2% | [6] -10.1%

O=C(O)CCCCNC(=O)c1ccccc1
inactive: [1] 19.6% | [2] -14.4% | [3] 3.25% | [4] 12.3% | [5] -4.8% | [6] 9.4%

CCO/C=C1\SC(=S)N(c2cccc(C)c2)C1=O
inactive: [1] 11.1% | [2] 13.7% | [3] 1.25% | [4] 13.2% | [5] 14.9% | [6] 16.9%

Clc1ccc(-c2nnc(-c3cccc4ccccc34)o2)cc1
inactive: [1] -22.9% | [2] -56.9% | [3] -29.4% | [4] 0.15% | [5] -19.6% | [6] -24.6%

CC1OC(Oc2c(-c3ccc(O)c(O)c3)oc3cc(O)cc(O)c3c2=O)C(O)C(O)C1O (stereo not drawn)
inactive: [1] 21.4% | [2] -8.25% | [3] 14.2% | [4] 8.6% | [5] 20.9% | [6] 38.4%

COCCOCCCl
inactive: [1] 10% | [2] -19.3% | [3] -12.5% | [4] -7.95% | [5] -6.5% | [6] -6.7%

CC(CC(=O)c1ccccc1)c1ccccc1 (stereo not drawn)
inactive: [1] -7.9% | [2] -18.4% | [3] -10.7% | [4] -13.7% | [5] -19.4% | [6] 10.2%

OCC(O)C(O)C(O)C(O)/C=N/O (stereo not drawn)
inactive: [1] 1.4% | [2] 0.7% | [3] -6.4% | [4] -6.7% | [5] -1.1% | [6] 3.65%

CC(=O)c1ccc(N=C(C#N)C2=C(O)c3ccccc3C2=O)cc1
inactive: [1] 15.7% | [2] -12.4% | [3] 25.8% | [4] 14.2% | [5] 10.9% | [6] 13.3%

CCCCCCCCO
inactive: [1] 12.1% | [2] 17.2% | [3] 2.25% | [4] 5.5% | [5] -20.4% | [6] -13.2%

CC(C)(N)COS(=O)(=O)O
inactive: [1] -14.6% | [2] -14.1% | [3] -7.95% | [4] -6.9% | [5] 9.25% | [6] -14.1%

CCOc1ccc(/C=N/N=C(N)N)cc1OCC
inactive: [1] -31.4% | [2] -18% | [3] -17.6% | [4] -53.4% | [5] -8.4% | [6] -11.9%

COC1=CC(=O)c2nc(Cl)ccc2C1=O
inactive: [1] 29% | [2] 9.95% | [3] 35.2% | [4] -1% | [5] 11.8% | [6] 24.6%

O=C1c2ccccc2C(=O)c2c1ccc(C(=O)O)c2[N+](=O)[O-]
inactive: [1] 29.4% | [2] 16.6% | [3] 32.2% | [4] 31.8% | [5] 19.7% | [6] 28%

O=C(Nc1ccccc1)OCCc1ccccc1
inactive: [1] 45.3% | [2] 37.8% | [3] 27.4% | [4] 42.9% | [5] 37.6% | [6] 34.2%

CCOC(=O)c1ccc(NC(=S)P(=O)(c2ccccc2)c2ccccc2)cc1
inactive: [1] 41.5% | [2] 10.2% | [3] 42.8% | [4] 30.7% | [5] 14.9% | [6] 39.8%

CCOC(=O)c1cc(/C=C/c2ccc(Cl)cc2Cl)on1
inactive: [1] -31.4% | [2] -52.7% | [3] -43% | [4] -41.1% | [5] -36.1% | [6] -45.5%
